From PubChem BioAssay (Tox21)
Several values for one entry are separate records, joined by “and”; a condition that tells them apart may be missing. Equal entries are not always repeated. Results filed as inconclusive are left out. A call without a number means that no potency is given here. Activity calls are given as the source filed them. The call rests on the fitted dose curve.

assay: qHTS assay to identify small molecule antagonists of the estrogen receptor alpha (ER-alpha) signaling pathway using the BG1 cell line (AID 743080); conditions: BG1Luc4E2 ERE-luciferase antagonist mode, luminescence; series mostly up to 70.3 µM;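 further: BG1 cells stimulated with 17beta-estradiol alongside compound; nearly all actives have a fitted effect of over 25% in size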
From the text: National Center for Advancing Translational Sciences [NCATS]
NIH Chemical Genomics Center [NCGC]
U.S. Environmental Protection Agency [EPA]
National Institutes of Environmental Health Sciences [NIEHS]
National Toxicology Program [NTP]
U.S. Food and Drug Administration [FDA]
Estrogen receptor (ER), a nuclear hormone receptor, plays an important role in development, metabolic homeostasis and reproduction. Endocrine disrupting chemicals (EDCs) and their interactions with steroid hormone receptors like ER causes disruption of normal endocrine function. Therefore, it is important to understand the effect of environmental chemicals on the ER signaling pathway. To identify ER antagonists, BG1-Luc-4E2 cell line (provided by Dr. Michael Denison from University of California) has been used to screen the Tox21 10K compound library. BG1Luc4E2 cell line endogenously expresses full-length ER-alpha and is stably transfected with a plasmid containing four estrogen responsive elements (ERE) upstream of a luciferase reporter gene.
Tox21 Assay Protocol Summary:
BG1-Luc-4E2 cells were cultured in phenol red free assay medium containing 10% charcoal stripped FBS for 5 days before the assay was performed. The cells were dispensed at 4,000 cells/4 uL of assay medium per well into white wall/solid-bottom 1536-well plates using a Multidrop Combi (ThermoFisher Scientific, Waltham, MA) dispenser. The assay plates were incubated at a 37C and 5% CO2 for 24 h, and then 23 nL of compounds dissolved in DMSO, positive controls or DMSO only was transferred to the assay plate using a Pintool station (Kalypsys, San Diego, CA), followed by addition of 1 uL of 17beta-estradiol in assay medium using a Flying Reagent Dispenser (Aurora Discovery, San Diego, CA). After the plates were incubated at 37 C and 5% CO2 for 21.5 h, 1 uL of CellTiter-Fluor reagent (Promega, Madison, WI) of measuring cytotoxicity was added using Flying Reagent Dispenser (FRD) to each well. The assay plates were incubated at 37 C and 5% CO2 for additional 30 min and the fluorescence intensity was quantified by a ViewLux plate reader (PerkinElmer, Shelton, CT). For measuring luciferase reporter gene activity, 4 uL of ONE-Glo reagent (Promega) was added to each plate using an FRD and luminescence was quantified by a ViewLux plate reader after 30 min incubation at room temperature.
Potency means the concentration at half of the fitted maximal effect.

SMILES	Potency
Clc1ccnc(Cl)n1	inactive
Cc1cc(C(C)(C)C)c(O)c(C)c1Cn1c(=O)n(Cc2c(C)cc(C(C)(C)C)c(O)c2C)c(=O)n(Cc2c(C)cc(C(C)(C)C)c(O)c2C)c1=O	inactive
CCc1cccc(CC)c1NC(=O)CN(CC(=O)O)CC(=O)O	inactive
Cc1ccc(N/N=c2\c(=O)cc/c(=N\Nc3ccc(S(=O)(=O)O)cc3)c2=O)c(C)c1	inactive
O=C(/C=C/c1ccccc1)OC/C=C/c1ccccc1	inactive
CCCCCc1ccc(Cl)cc1	inactive
Nc1nc2c(ncn2COCCO)c(=O)[nH]1	inactive
[Cl][Pt-2]([Cl])([Cl])[Cl]	inactive
CC(C)NC[C@@H](O)COc1ccc(CC(N)=O)cc1	inactive
Cc1c2ccccc2c(C)c2c1ccc1ccccc12	67.9 nM (active) and 486 nM (active)
OC/C=C/CO	inactive
CCCCCCCCCCCCCC[N+](C)(C)Cc1ccccc1	26.6 µM (active)
CCCC[P+](C)(CCCC)CCCC	inactive
CC1=CCC(=C(C)C)CC1	inactive
O=S(=O)(O)c1ccccc1/C=C/c1ccc(-c2ccc(/C=C/c3ccccc3S(=O)(=O)O)cc2)cc1	inactive
O=C(O)[C@H](O)[C@@H](O)[C@H](O[C@@H]1O[C@H](CO)[C@H](O)[C@H](O)[C@H]1O)[C@H](O)CO	inactive
C=C(C)C(=O)OCCCCCCCCCC	inactive
Cc1c(F)c(N2CCNC(C)C2)cc2c1c(=O)c(C(=O)O)cn2C1CC1 (stereo not given)	inactive
Nc1cc(Cl)c(O)c(Cl)c1	inactive
CCCCC/C=C\C/C=C\CCCCCCCC(=O)O	inactive

SMILES	Potency
CC1=Nc2ccccc2C1(C)C	inactive
COC(=O)c1ccccc1OC	inactive
Clc1sc(Cl)c(Cl)c1Cl	inactive
O=C(O)c1cc(=O)c2ccccc2o1	inactive
CCCCCCCCCCCCOCCOCCOCCOCCOCCOCCOCCOCCOCCO	5.96 µM (active)
CC[N+](CC)(CC)CCOc1ccc(/C=C/c2ccccc2)cc1	29.8 µM (active)
Cc1cccc(C(=O)O)c1O	inactive
CN(C)c1ccc(C(=C2C=CC(=[N+](C)C)C=C2)c2ccc(N(C)C)cc2)cc1	2.42 µM (active) and 3.86 µM (active)
COC(=O)Nc1nc2ccc(C(=O)c3ccccc3)cc2[nH]1	inactive
CC(C)CCCCCOC(=O)CCS	inactive
CCCCN(CCCC)CC(O)c1cc(Cl)cc2c1-c1ccc(Cl)cc1/C2=C/c1ccc(Cl)cc1 (stereo not given)	inactive
CC(=O)CC(=O)Nc1ccc(S(=O)(=O)O)cc1	inactive
OC1CCCc2ccccc21 (stereo not given)	inactive
CCC(C)n1ncn(-c2ccc(N3CCN(c4ccc(OC[C@H]5CO[C@](Cn6cncn6)(c6ccc(Cl)cc6Cl)O5)cc4)CC3)cc2)c1=O (stereo not given in full)	13.3 µM (active)
CCCCCCCC/C=C\CCCCCCCCN	inactive
Cc1cc(C(C)(C)C)cc(C)c1CC1=NCCN1	inactive
CC(C)OC(=O)C(O)(CC(=O)O)CC(=O)O	inactive
Cc1ccc(O)c(O)c1	inactive
Cc1c(C)c2c(c(C)c1O)CC[C@@](C)(CCC[C@H](C)CCC[C@H](C)CCCC(C)C)O2	inactive
CCOC(=O)Cn1cccc1-c1nc(-c2ccc(OC)cc2)c(-c2ccc(OC)cc2)s1	inactive
